# Experimental data reported in PubChem BioAssay AID1159580 (chemical genetic matrix, 2015).
# “And” between values parts separate entries of the source, which are not always exact repeats. Equal entries are not always repeated. Out of some 5,500 compounds screened, about 2,000 (36%) were called active. About 18% were inconclusive and are not listed. The list shows a part of the results. Unmarked numbers belong to inactive results. Cut-off read from the data, not from the text of the source: active = normalized growth mostly below about 0.91 (no sharp cut-off); inconclusive = no clear call, values can overlap the other calls; inactive = mostly above about 0.92.
# Experiment: chemical genetic growth profiling, strain panel (AID 1159580);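 note: tested at 20 µM; growth read once vehicle control cultures reached saturation at 30 °C; 1 = growth at the plate median or of vehicle wells; lower values mean less growth of the strain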
# Conditions: S. cerevisiae deletion strains, growth OD
smiles,measurement,setting,value
C=C[C@@](C)(O)CCC1C(=C)C[C@H](O)C2C(C)(C)CCCC12C (some centres not stated),normalized growth,"locus YAL013W, strain DEP1, active compounds read low",1.01
same,normalized growth,"locus YAL021C, strain ccr4, active compounds read low",1.01
same,normalized growth,"locus YAL026C, strain drs2, active compounds read low",0.972
same,normalized growth,"locus YAL030W, strain snc1, active compounds read low",0.996
same,normalized growth,"locus YBL061C, strain skt5, active compounds read low",0.988
same,normalized growth,"locus YBR009C, strain hhf1, active compounds read low",0.986
same,normalized growth,"locus YBR021W, strain FUR4, active compounds read low",0.998
same,normalized growth,"locus YBR023C, strain chs3, active compounds read low",0.978
same,normalized growth,"locus YBR171W, strain sec66, active compounds read low",0.976
same,normalized growth,"locus YBR229C, strain ROT2, active compounds read low",1.01
same,normalized growth,"locus YBR231C, strain swc5, active compounds read low",1
same,normalized growth,"locus YBR279W, strain paf1, active compounds read low",0.998
same,normalized growth,"locus YCL011C, strain gbp2, active compounds read low",0.991
same,normalized growth,"locus YCL016C, strain dcc1, active compounds read low",0.971
same,normalized growth,"locus YCL029C, strain bik1, active compounds read low",1.02
same,normalized growth,"locus YCL061C, strain MRC1, active compounds read low",0.98
same,normalized growth,"locus YCL069W, strain vba3, active compounds read low",0.999
same,normalized growth,"locus YCR088W, strain abp1, active compounds read low",0.99
same,normalized growth,"locus YDL005C, strain med2, active compounds read low",0.976
same,normalized growth,"locus YDL035C, strain GPR1, active compounds read low",0.991
same,normalized growth,"locus YDL040C, strain nat1, active compounds read low",0.997
same,normalized growth,"locus YDL074C, strain BRE1, active compounds read low",0.974
same,normalized growth,"locus YDL101C, strain DUN1, active compounds read low",1.01
same,normalized growth,"locus YDL134C, strain PPH21, active compounds read low",1.01
same,normalized growth,"locus YDL185W, strain tfp1, active compounds read low",1.02
same,normalized growth,"locus YDL192W, strain arf1, active compounds read low",1.02
same,normalized growth,"locus YDR001C, strain nth1, active compounds read low",0.989
same,normalized growth,"locus YDR069C, strain doa4, active compounds read low",0.99
same,normalized growth,"locus YDR101C, strain arx1, active compounds read low",1
same,normalized growth,"locus YDR137W, strain rgp1, active compounds read low",0.859
same,normalized growth,"locus YDR150W, strain NUM1, active compounds read low",1.01
same,normalized growth,"locus YDR159W, strain sac3, active compounds read low",1.01
same,normalized growth,"locus YDR162C, strain NBP2, active compounds read low",0.994
same,normalized growth,"locus YDR195W, strain ref2",1.05
same,normalized growth,"locus YDR297W, strain sur2, active compounds read low",0.993
same,normalized growth,"locus YDR318W, strain mcm21, active compounds read low",1.02
same,normalized growth,"locus YDR334W, strain swr1, active compounds read low",0.993
same,normalized growth,"locus YDR335W, strain msn5, active compounds read low",1.01
same,normalized growth,"locus YDR388W, active compounds read low",1.02
same,normalized growth,"locus YDR392W, strain spt3, active compounds read low",0.628 (active)
same,normalized growth,"locus YDR502C, strain sam2, active compounds read low",1.01
same,normalized growth,"locus YEL003W, strain gim4, active compounds read low",1
same,normalized growth,"locus YEL037C, strain rad23, active compounds read low",0.987
same,normalized growth,"locus YEL061C, strain CIN8 (second series), active compounds read low",0.992
same,normalized growth,"locus YEL061C, strain CIN8, active compounds read low",1.01
same,normalized growth,"locus YER015W, strain faa2, active compounds read low",0.995
same,normalized growth,"locus YER016W, strain bim1, active compounds read low",0.996
same,normalized growth,"locus YER110C, active compounds read low",1.03
same,normalized growth,"locus YER111C, strain swi4, active compounds read low",0.976
same,normalized growth,"locus YER155C, strain BEM2 (second series), active compounds read low",1.01
same,normalized growth,"locus YER155C, strain BEM2, active compounds read low",1.01
same,normalized growth,"locus YER167W, strain BCK2, active compounds read low",1.01
same,normalized growth,"locus YFR010W, strain ubp6, active compounds read low",1.01
same,normalized growth,"locus YGL078C, strain dbp3, active compounds read low",1.02
same,normalized growth,"locus YGL086W, strain mad1, active compounds read low",1.02
same,normalized growth,"locus YGL167C, strain pmr1, active compounds read low",0.97
same,normalized growth,"locus YGL173C, strain kem1, active compounds read low",0.974
same,normalized growth,"locus YGL227W, strain vid30, active compounds read low",0.997
same,normalized growth,"locus YGL240W, strain doc1, active compounds read low",1
same,normalized growth,"locus YGL248W, strain PDE1, active compounds read low",1.01
same,normalized growth,"locus YGL253W, strain hxk2, active compounds read low",0.984
same,normalized growth,"locus YGR078C, strain PAC10, active compounds read low",1
same,normalized growth,"locus YGR135W, strain pre9, active compounds read low",1
same,normalized growth,"locus YGR229C, strain SMI1, active compounds read low",1
same,normalized growth,"locus YGR252W, strain gcn5, active compounds read low",0.995
same,normalized growth,"locus YHR013C, strain ard1, active compounds read low",1.02
same,normalized growth,"locus YHR027C, strain rpn1, active compounds read low",1
same,normalized growth,"locus YHR030C, strain SLT2, active compounds read low",1.01 and 0.934
same,normalized growth,"locus YHR079C, strain IRE1 (second series), active compounds read low",1.02
same,normalized growth,"locus YHR079C, strain IRE1, active compounds read low",0.955
same,normalized growth,"locus YHR094C, strain hxt1, active compounds read low",1.02
same,normalized growth,"locus YHR129C, strain ARP1, active compounds read low",1.01
same,normalized growth,"locus YHR142W, strain chs7, active compounds read low",0.957
same,normalized growth,"locus YHR200W, strain rpn10, active compounds read low",1.04
same,normalized growth,"locus YIL066C, strain RNR3, active compounds read low",1.02
same,normalized growth,"locus YIL073C, strain SPO22, active compounds read low",1.06
same,normalized growth,"locus YIL125W, strain kgd1, active compounds read low",1.02
same,normalized growth,"locus YIR030C, strain dcg1, active compounds read low",1.02
same,normalized growth,"locus YJL092W, strain hpr5, active compounds read low",0.993
same,normalized growth,"locus YJL095W, strain BCK1 (second series), active compounds read low",0.992
same,normalized growth,"locus YJL095W, strain BCK1, active compounds read low",0.999 and 0.952
same,normalized growth,"locus YJL115W, strain asf1, active compounds read low",0.99
same,normalized growth,"locus YJL129C, strain trk1, active compounds read low",0.966
same,normalized growth,"locus YJL134W, strain LCB3, active compounds read low",1.01
same,normalized growth,"locus YJL154C, strain vps35, active compounds read low",0.997
same,normalized growth,"locus YJL164C, strain tpk1, active compounds read low",0.982
same,normalized growth,"locus YJL166W, strain qcr8, active compounds read low",0.981
same,normalized growth,"locus YJL168C, strain set2, active compounds read low",1.03
same,normalized growth,"locus YJL187C, strain SWE1 (second series), active compounds read low",1
same,normalized growth,"locus YJL187C, strain SWE1, active compounds read low",0.991
same,normalized growth,"locus YJR043C, strain POL32, active compounds read low",0.997
same,normalized growth,"locus YJR066W, strain TOR1, active compounds read low",0.923
